SMILES strings stand for the structures. Calls of active or inactive are those of the source. How the source made its calls: active means hit-call score of the fitted dose curve at least 0.9, where 1 is the maximum; inactive means score below 0.9.

Read-out in the experiment: succinate dehydrogenase complex iron sulfur subunit B (SDHB), SDHB (gene 6390)
The experiment in a line: LTEA_HepaRG_SDHB: Life Technologies and Expression Analysis (LTEA) Assay for succinate dehydrogenase complex iron sulfur subunit B (SDHB) using HepaRG (AID 2283528). The settings on record: mRNA level, 48 h; actives raise or lower the signal. As to the method: LTEA_HepaRG is a cell based, multiplexed-readout assay that uses HepaRG, a human liver cell line, with measurements taken at 48 hours after chemical dosing on a 96-well plate.LTEA_HepaRG_SDHB is one of 102 assay component(s) measured in the LTEA HepaRG cell culture assay. It is a marker of Cell proliferation, survival, death.Data from the assay component LTEA_HepaRG_SDHB was analyzed into 1 endpoint. This assay endpoint, LTEA_HepaRG_SDHB, was analyzed with bidirectional fitting relative to DMSO as the negative control and baseline of activity. Using a type of inducible reporter, measures of mRNA induction for gain or loss-of-signal activity can be used to understand regulation of transcription factor activity. To generalize the intended target to other relatable targets, this assay endpoint is annotated to the oxidoreductase intended target family, where the subfamily is ubiquinone.
A total of 1060 chemcials from the ToxCast library were tested in eight-point concentration-response experiments. Cell culture and cytotoxicity assays were conducted at Thermo Fisher Scientific's Custom Services facility (Madison, WI). A single lot of human HepaRG cells (Thermo Fisher Scientific, Frederick, MD) was used for the cell culture experiments. 96-well format collagen type I coated plates of human HepaRG cells were prepared using established methods. Briefly, cryopreserved HepaRG cells were thawed, plated at a density of approximately 100,000 cells/well in HepaRG Thaw, Plate, and General Purpose media (HPRG770, Thermo Fisher Scientific), and incubated for 48 hours. 0.5% DMSO was selected as vehicle control to balance the requisite need of DMSO in HepaRG cultures to maintain differentiation (for example, baseline metabolism, proportions of hepatocytes vs. cholangiocytes), while enabling further hepatic receptor pathway activation (for example, PXR and CAR) in response to chemical exposure. 48 hours after plating, the culture medium was replaced with HepaRG Serum-Free Incudtion Media. Cells were exposed to each test chemical in duplicate and maintained in CO2 incubators for another 48 hours. Chemical plates were thawed to room temperature and 200x concentrations of treatment groups were prepared. 8-point conentration-reponse curves were made with the highest exposure at 100 uM, followed by half-log dilutions, all in 0.5% DMSO. Each test plate contained variouse controls, induction positive controls (1mM phenobarbital), cytotoxicity positive controls ([…] aflatoxin B1), vehicle controls (0.5% DMSO), and total lysis controls (0.5% DMSO). Cell morphology images were taken using an Essen IncuCyte FLR automated microscope, with six 96-well plates imaged in about 24 minutes. Images were captured and exported and JPEG files. Spent culture media was transfered to black-well plates for the LDH assay, and remaining media was sorted at -80 C for later use. Cells were treated with RLT buffer and frozen until shipped for gene expression analysis. Total RNA was isolated from the cell suspension in 75 uL of Buffer RLT (Qiagen, Germantown, MD 20874) by Quintiles/Expression Analysis (Durham, NC) using a custom isolation procedure. Total RNA from each plate well was transferred to a preamplification plate. Fluidigm's 96.96 Dynamic ArrayTM (Fluidigm, Amsterdam, the Netherlands) technology was used for gene expression analyses by quantitative reverse transcription polymerase chain reaction (qRT-PCR, performed by Quintiles/Expression Analysis, Durham, NC)89. Standard TaqManTM Assays (Applied Biosystems/ThermoFisher Scientific, Foster City, CA) were used to assess the expression of 93 genes selected based on their selectivity and sensitivity to important hepatic receptors known to be modulated by environmental chemicals; importance in human hepatocyte functionality; and hepatotoxicity. […]
For `CCC(C)n1c(=O)[nH]c(C)c(Br)c1=O` (stereo not given), the molecule was called inactive.
In the case of `CSC(=O)c1c(C(F)F)nc(C(F)(F)F)c(C(=O)SC)c1CC(C)C`, the outcome was inactive.
The value for `Clc1cccc(C(Cl)(Cl)Cl)n1` was “inactive”; that for `CCCCC(O)(Cn1cncn1)c1ccc(Cl)cc1Cl` (stereo not given) was “inactive”.
Turning to `CCCN(CC)CC1COC2(CCC(C(C)(C)C)CC2)O1` (stereo not given), the molecule was classed as inactive.
Next, `COP(=S)(OC)SCn1nnc2ccccc2c1=O`: “inactive”.
Turning to `COc1ccc(-c2ccccc2)cc1NNC(=O)OC(C)C`, the call was inactive.
`CC(C)N1C(=O)c2ccccc2NS1(=O)=O`: the result was inactive.
Next, `COC(=O)c1c(C(F)F)nc(C(F)(F)F)c(C2=NCCS2)c1CC(C)C`: “inactive”; `CS(=O)(=O)c1ccc(C(=O)C2C(=O)CCCC2=O)c([N+](=O)[O-])c1`: “inactive”; `CS(=O)(=O)c1cc(C(F)(F)F)ccc1C(=O)c1cnoc1C1CC1`: “inactive”.
As to `Cc1nc(N(C)C)nc(OC(=O)N(C)C)c1C`, the result was inactive.
With `Cc1cnc(C2=NC(C)(C(C)C)C(=O)N2)c(C(=O)O)c1` (stereo not given), the molecule was classed as inactive.
Next, `CCOC(=O)C(C)OC(=O)c1cc(Oc2ccc(C(F)(F)F)cc2Cl)ccc1[N+](=O)[O-]` (stereo not given): “inactive”; `COC(=O)N(C(=O)N1CO[C@@]2(C(=O)OC)Cc3cc(Cl)ccc3C2=N1)c1ccc(OC(F)(F)F)cc1`: “inactive”.
On to `CC1(C)CON(Cc2ccccc2Cl)C1=O`, for which the call was inactive.
For `O=c1n(Cl)c(=O)n(Cl)c(=O)n1Cl`, the outcome was inactive.
For `COCC(C)N(C(=O)CCl)c1c(C)csc1C` (stereo not given), the molecule was classed as inactive.
In the case of `CCCC(=NOCC)C1=C(O)CC(CC(C)SCC)CC1=O` (stereo not given), the outcome was inactive.
Consider `CCNC(=O)NC(=O)C(C#N)=NOC`, for which the call was inactive.
On to `O=C1C2CC=CCC2C(=O)N1SC(Cl)(Cl)Cl` (stereo not given), for which the result was inactive.
For `CCCCOCN(C(=O)CCl)c1c(CC)cccc1CC`, the molecule was classed as inactive.
For `CC(C)NC(=O)N1CC(=O)N(c2cc(Cl)cc(Cl)c2)C1=O`, the outcome was inactive.
With `Clc1nc(Cl)nc(Nc2ccccc2Cl)n1`, the molecule was classed as inactive.
Next, `CC(C)(C)C(=O)C(Oc1ccc(Cl)cc1)n1cncn1` (stereo not given): “inactive”.
On to `CCOP(=S)(OCC)Oc1nc(Cl)n(C(C)C)n1`, for which the molecule was classed as inactive.
As for `CCOc1nc(C(Cl)(Cl)Cl)ns1`, the molecule was called inactive.
In the case of `Cc1c(COC(=O)[C@@H]2[C@H](/C=C(\Cl)C(F)(F)F)C2(C)C)cccc1-c1ccccc1`, the molecule was called inactive.
With `COC(=O)NC(=S)Nc1ccccc1NC(=S)NC(=O)OC`, the result was inactive.
With `COP(=S)(OC)Oc1ccc([N+](=O)[O-])c(C)c1`, the call was inactive.
Next, `CC1(C)C(C=C(Cl)Cl)C1C(=O)OC(C#N)c1cccc(Oc2ccccc2)c1` (stereo not given): “inactive”.
Consider `CC(C)C1(C)N=C(c2ncccc2C(=O)O)NC1=O` (stereo not given), for which the outcome was inactive.
Regarding `COC(=O)NS(=O)(=O)c1ccc(N)cc1`, the result was inactive.
Regarding `Nc1c(Cl)c(F)nc(OCC(=O)O)c1Cl`, the call was inactive.
With `CC(C)=CC1C(C(=O)OCc2coc(Cc3ccccc3)c2)C1(C)C` (stereo not given), the call was inactive.
Next, `COP(=O)(OC)O/C(C)=C/C(=O)N(C)C`: “inactive”; `Nc1c(Cl)c(Cl)nc(C(=O)O)c1Cl`: “inactive”; `CNC(=O)N(C)c1nnc(C(C)(C)C)s1`: “inactive”.
With `Cn1c(-c2ccccc2)cc(-c2ccccc2)[n+]1C`, the result was inactive.
Take `COCc1cnc(C2=NC(C)(C(C)C)C(=O)N2)c(C(=O)O)c1` (stereo not given): the molecule was classed as inactive.

Values taken from PubChem BioAssay (EPA / NIEHS).
